Source: PubChem BioAssay AID1979 (Broad Institute, 2009)
The whole screen tested about 300,000 compounds, of which about 1,700 (0.57%) were called active. Not shown: some 2% with an inconclusive outcome.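 The calls were made as follows: active = growth inhibition above about 58% in most replicates (limit read from the data, passing the limit was not always enough); inconclusive = exactly half the replicates above a set limit; inactive = most replicates below a set limit.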 Many of the other results were omitted from the sample, so actives are more common in it than they were.

Experiment: Candida growth reduction under fluconazole – CaCi-2 strain, Alamar Blue fluorescence, primary screen (AID 1979);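 also: all wells also contain fluconazole at 8 µg/ml as a sub-toxic cotreatment; 0% = median of DMSO wells and 100% = median of geldanamycin control wells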
Conditions: C. albicans CaCi-2 (fluconazole-resistant clinical isolate) + fluconazole, 48 h, stronger effect = higher value, concentration not given here

| Structure (SMILES) | growth inhibition |
| --- | --- |
| Cc1nnsc1C(=O)N/N=C/c1ccccc1Cl | -6.46% (inactive) |
| COc1ccccc1OCc1ccc(C(=O)NC(C)c2ccccc2)o1 (centres undefined) | -11.7% (inactive) |
| COc1cc(/C=C(\C#N)c2nc3c(s2)CC(C)CC3)ccc1O (centres undefined) | 43.5% (inactive) |
| CCC1(c2ccccc2)NC(=O)N(CC(=O)Nc2ccccc2C(=O)NC2CCCC2)C1=O (centres undefined) | 2.41% (inactive) |
| O=C(NC(Cc1ccccc1)C(=O)N1CCCC(C(F)(F)F)C1)c1ccccc1 (centres undefined) | 1.33% (inactive) |
| O=C(O)c1ccc(S(=O)(=O)N2CCC(Cc3ccccc3)CC2)cc1 | -2.12% (inactive) |
| O=C(/C=C/c1ccco1)Nc1cccc(-c2nc3ccccc3[nH]2)c1 | 91.5% (active) |
| C#CCOCCOCCOCCNc1nc(N2CCN(C(=O)C([C@@H](C)CC)n3cc(C(N)COC(=O)C(F)(F)F)nn3)CC2)nc(N2CCN(C(=O)[C@H](CCCCN)n3cc(C(N)CC(C)C)nn3)CC2)n1 (some centres undefined) | 4.02% (inactive) |
| Cc1onc(NC(=O)c2ccc([N+](=O)[O-])o2)c1Br | -0.786% (inactive) |
| Cc1cc(C(=O)NNC(=S)Nc2ccccc2C)cs1 | 1.21% (inactive) |
| Nc1nonc1-n1nnc(C(=O)N/N=C/c2cc(Br)ccc2O)c1CSC1=NCCS1 | 90.5% (active) |
| Cc1ccc(C)c(NC(=S)NNC(=O)c2csc(C)c2)c1 | 82.7% (active) |
| CC(C)C(=O)Nc1cccc(NC(=S)NC(=O)C(c2ccccc2)c2ccccc2)c1 | 50.4% (inactive) |
| Cc1ccc(NS(=O)(=O)c2ccc(N/N=C/c3ccccc3OCC(=O)O)c([N+](=O)[O-])c2)c(C)c1 | -7.09% (inactive) |
| CC(=O)Nc1ccc(NC(=O)CSc2nnnn2C2CCCCC2)cc1 | -2.4% (inactive) |
| Cc1cccc(-n2nc3c(c2NC(=O)c2cc4ccccc4o2)CS(=O)(=O)C3)c1 | 7.71% (inactive) |
| CCCCC(=O)NNC(=S)NC(=O)C(c1ccccc1)c1ccccc1 | 107% (active) |
| COc1cc(/C=N/NC(=O)c2cc(-c3ccccc3C)nc3ccccc23)cc(OC)c1O | 32.7% (inactive) |
| CSCc1nnc(NC(=O)c2ccc(S(=O)(=O)N3CCCCC3C)cc2)o1 (centres undefined) | 8.82% (inactive) |
| O=C(OCCN1C(=O)c2ccccc2C1=O)Oc1ccccc1 | 4.11% (inactive) |
| COc1ccc(N(C(=O)CNC(=O)c2ccco2)C(C(=O)NCC2CCCO2)c2ccccc2)cc1Cl (centres undefined) | 7.7% (inactive) |
| CC(C)C(=O)N1CC(=O)Nc2ccc(F)cc2C1c1ccc(F)cc1 (centres undefined) | -3.91% (inactive) |
| CCOC(=O)N1CCN(C(=O)c2ccc(S(=O)(=O)Nc3cccc(C(F)(F)F)c3)cc2)CC1 | -2.84% (inactive) |
| O=C(Nc1nnc(-c2ccccc2)o1)c1cc(-c2cccs2)nc2ccccc12 | 89.3% (active) |

| Structure (SMILES) | growth inhibition |
| --- | --- |
| COc1ccc(-n2cnnc2SCC(=O)Nc2cccc(S(N)(=O)=O)c2)cc1 | -1.9% (inactive) |
| Cc1c(Cl)c([N+](=O)[O-])nn1CCCC(=O)Nc1cc(Cl)ccc1Cl | 0.816% (inactive) |
| O=c1[nH]c(/C=C/c2cccc(Br)c2)nc2ccccc12 | 3.62% (inactive) |
| Cc1ccc(-n2nc3ccc(NC(=O)/C=C/c4ccco4)cc3n2)cc1C | 20% (inactive) |
| CCOc1ccc(CCNC(=O)COC(=O)CCS(=O)(=O)c2ccc(C)cc2)cc1OCC | -6.92% (inactive) |
| CC1=NNC(=O)C1Cc1c(Cl)cccc1Cl (centres undefined) | -0.631% (inactive) |
| COc1ccc(C(=O)NC(=S)NNC(=O)CCc2ccccc2)cc1 | 114% (active) |
| COC(=O)N/N=C/c1c[n+]([O-])c2ccccc2[n+]1[O-] | 12.4% (inactive) |
| CC1CN(S(=O)(=O)c2ccccc2)C(C)CN1S(=O)(=O)c1ccccc1 (centres undefined) | 3.32% (inactive) |
| CC(=O)c1cnc(SCCN2C(=O)c3ccccc3C2=O)nc1C | -3.43% (inactive) |
| C/C(=N\NC(=O)CC(C)C)c1c(C(F)(F)F)[nH]n(-c2nc3ccccc3s2)c1=O | 8.15% (inactive) |
| Cc1nnsc1C(=O)Nc1cccc(Cl)c1C | -1.12% (inactive) |
| Cc1ccc(-n2c(SCC(=O)N3c4ccccc4Sc4ccccc43)nnc2-c2ccncc2)cc1 | -22.2% (inactive) |
| CC(=O)Nc1cccc(C(=O)OCC(=O)c2ccc3c(c2)OCO3)c1 | 4.88% (inactive) |
| Cc1nnc(N/N=C/c2cccs2)[nH]c1=O | -0.996% (inactive) |
| CCc1ccccc1NC(=O)c1cc(-c2ccc3c(c2)OCO3)on1 | -0.103% (inactive) |
| COc1cc(NS(=O)(=O)c2ccc3ccccc3c2)c2ncccc2c1 | 89.3% (active) |
| CS(=O)(=O)c1ccc(Cl)c(NC(=O)COC(=O)c2cccc(S(=O)(=O)N3CCCC3)c2)c1 | -1.03% (inactive) |
| CCn1c(/C=C/c2ccc([N+](=O)[O-])o2)nc2ccccc2c1=O | 99.4% (active) |
| Cc1ccc(S(=O)(=O)N2CCN(C(=O)Cc3sc(C)nc3-c3ccc(F)cc3)CC2)c(C)c1 | -1.25% (inactive) |
| Cc1ccc(/C=N/NC(=O)C2=NNC(c3ccccc3)(c3ccccc3)C2)c(O)c1 | 102% (active) |
| Oc1ccc(N=Nc2nccs2)c(O)c1 | 85.9% (active) |
| COc1ccc(CCNc2cc(N3CCN(C(=O)c4ccccc4OC)CC3)ccc2[N+](=O)[O-])cc1OC | -7.13% (inactive) |
| Cc1c(CCOC(=O)c2cc([N+](=O)[O-])ccc2Cl)sc[n+]1CCCCS(=O)(=O)[O-] | -13.2% (inactive) |

| Structure (SMILES) | growth inhibition |
| --- | --- |
| COc1ccc(OC)c(NC(=O)c2ccc3c(c2)C(=O)N(c2ccc(OC(C)=O)cc2)C3=O)c1 | 0.417% (inactive) |
| CCOc1ccc(NC(=O)COc2ccc(C(=O)N3CCC(C(N)=O)CC3)cc2OC)cc1 | -4.97% (inactive) |
| O=C(O)CN1CCN(C(c2ccccc2)c2ccccc2)CC1 | -6.25% (inactive) |
| Cc1ccc(S(=O)(=O)NC(C)C(=O)NCc2ccc(Cl)cc2)cc1 (centres undefined) | -3.28% (inactive) |
| O=S(=O)(c1ccccc1)N1CCc2ccccc21 | -2.11% (inactive) |
| Cc1ccc(N/N=C2\COC(C)(C)CC2=O)cc1 | 101% (active) |
| COc1cccc(C(=O)NNC(=O)c2ccccc2Br)c1 | 110% (active) |
| COc1cccc(/C=N/Nc2ncc(C(F)(F)F)cc2Cl)c1O | 3.96% (inactive) |
| O=C(CC(c1ccccc1)c1cc(Cl)ccc1O)NCCN1CCOCC1 (centres undefined) | -8.66% (inactive) |
| CC(=O)N1CCN(C(=O)c2cc(-c3ccc(Cl)s3)nc3ccccc23)CC1 | 11.4% (inactive) |
| COc1cccc(/C=N/Nc2cc(C)nc(-c3ccccc3O)n2)c1O | 112% (active) |
| CC1CN(C(=O)COC(=O)c2cccc(NS(=O)(=O)c3ccccc3)c2)CC(C)O1 (centres undefined) | 5.4% (inactive) |
| OC(CNCCc1ccc(Cl)cc1Cl)COc1ccccc1 (centres undefined) | 7.1% (inactive) |
| COc1ccc(C(=O)C2CCCN(Cc3cccn3-c3ccccn3)C2)c(C)c1 (centres undefined) | 110% (active) |
| COc1ccc(NC(=O)CSc2nc(C)cs2)cc1 | 106% (active) |
| CC(C)Oc1ccc(CCC(=O)NNC(=S)NCc2ccccc2)cc1 | 1.53% (inactive) |
| Oc1c(C(c2ccccn2)N2CCOCC2)ccc2cccnc12 (centres undefined) | 85.8% (active) |
| COc1cccc(C(=O)NNC(=O)c2cccc(F)c2)c1 | -10.7% (inactive) |
| Cc1ccc(C(=O)Nc2c(C#N)c(C)c(C)n2Cc2ccccc2)cc1 | -7.7% (inactive) |
| Cc1ccc(NC(=O)CN(C)C(=O)Cn2nnc(-c3ccccc3)n2)cc1 | -6.13% (inactive) |
| CCCCN(C(=O)CSCC(=O)Nc1ccc(OC)cc1)c1c(N)n(CCC)c(=O)[nH]c1=O | -2.57% (inactive) |
| Cc1ccc(SCC(=O)Nc2nncs2)cc1 | -2.98% (inactive) |
| Cc1nc2ccccc2nc1N/N=C/c1ccc(O)cc1O | 10.5% (inactive) |
| COc1ccc(C)cc1Nc1nc(-c2c(C)[nH]c3ccccc23)cs1 | 0.619% (inactive) |

| Structure (SMILES) | growth inhibition |
| --- | --- |
| CCOc1cc(N2CCOCC2)c(OCC)cc1NC(=O)COc1cccc2cccnc12 | 101% (active) |
| CCOC(=O)C1=C(c2ccccc2)NC(=O)NC1c1cc(OCC)c(O)c([N+](=O)[O-])c1 (centres undefined) | 38% (inactive) |
| N#Cc1cccc(OC(=O)c2ccc3c(=O)n4c(nc3c2)CCC4)c1 | 6.7% (inactive) |
| Cc1cc(NC(=O)CCS(=O)(=O)c2ccc(F)cc2)no1 | -4.39% (inactive) |
| COc1ccc2nc(N3CCN(C(=O)c4ccc([N+](=O)[O-])o4)CC3)sc2c1 | 13.6% (inactive) |
| S=c1[nH]nc(-c2cccs2)n1/N=C/c1cn(-c2ccccc2)nc1-c1ccc(Cl)cc1 | -0.57% (inactive) |
| COC(=O)c1cc(-c2cccs2)nc2ccccc12 | -7.15% (inactive) |
| COc1ccc(/C=C(/NC(=O)c2ccc(C)cc2)c2nc3ccccc3[nH]2)cc1OC | 23.2% (inactive) |
| CCOC(=O)c1c(NC(=O)CN2C(=O)NC3(CCC(C)CC3)C2=O)sc(C)c1CC (centres undefined) | -6.28% (inactive) |
| O=C1CCCCC1Sc1ccc(Cl)cc1[N+](=O)[O-] (centres undefined) | -3.28% (inactive) |
| O=C(CC(NCCN1CCOCC1)C(=O)O)Nc1cccc(Cl)c1 (centres undefined) | 90.7% (active) |
| O=c1c2ccccc2ncn1CCCCOc1ccccc1F | 0.805% (inactive) |
| COCCNC(=O)C1CCN(S(=O)(=O)c2ccc3c(c2)OCCO3)CC1 | 0.395% (inactive) |
| O=C(Nc1cc(Cl)ccc1N1CCOCC1)c1ccc(N2CCCC2=O)cc1 | 4% (inactive) |
| S=c1[nH]nc(-c2cccs2)n1/N=C/c1cccs1 | 78.7% (active) |
| CN(C)c1ccc(/C=N\S(=O)(=O)c2ccccc2)cc1 | -0.179% (inactive) |
| Cc1sc2ncnc(N3CCC(C(=O)NNC(=O)c4ccc(F)cc4)CC3)c2c1C | 11% (inactive) |
| CC1CCCN(S(=O)(=O)c2ccc(C(=O)Nc3nnc(-c4ccncc4)o3)cc2)C1 (centres undefined) | 18.1% (inactive) |
| COc1cccc(CC(=O)Nc2nc(-c3ccc(OC)c(OC)c3)cs2)c1 | -0.204% (inactive) |
| O=C(O)C(c1ccccc1)N1C(=O)/C(=C\c2ccc(-c3cccc(Cl)c3)o2)SC1=S (centres undefined) | 37.9% (inactive) |
| CCOc1ccc(-n2c(O)c(/C=N/c3ccnn3Cc3ccncc3)c3ccccc3c2=O)cc1 | 15.4% (inactive) |
| CC1CCCCN1S(=O)(=O)CCNC(=O)c1ccccc1 (centres undefined) | 0.685% (inactive) |
